PrPC surface inh: inhibitors of human cell surface prion protein PrPC, primary screen, cell-based, TR-FRET. TR-FRET read-out. Major prion protein (Homo sapiens), P04156. inhibition, % at 13.8 µM. AID 720596, 2013. actives 0.43% (n = 370,000); in the data active = inhibition above about 24%; note: 0% = median of the test wells and 100% = reference compound wells
GDH-TPI inh: GDH-TPI coupling enzyme inhibitors, primary screen, artefact control for M. tuberculosis FBA inhibitor project, biochemical, absorbance, full deck. inhibition, % at 4.8 µM. actives 1.2% (n = 360,000). GDH-TPI coupled enzyme counterscreen, NADH absorbance; in the data active = inhibition above about 30%;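 note: 0% = DMSO wells and 100% = wells lacking the enzyme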
TcdB GH inh: TcdB glycohydrolase inhibitors, primary screen, biochemical, single point, plate reader; Toxin B (Clostridioides difficile), P18177; TcdB glycohydrolase enzymatic assay; inhibition, % at 9.99 µM; actives 0.24% (n = 350,000); in the data active = inhibition above about 10%
FBA Mtb inh: Mtb FBA enzyme inhibitors, primary screen, biochemical, fluorescence, strain H37Rv. Fructose-bisphosphate aldolase (Mycobacterium tuberculosis (strain ATCC 25618 / H37Rv)), …. purified M. tuberculosis FBA, fluorescence read-out. inhibition, % at 1 µM. actives 2.3% (n = 360,000). AID 588726, 2011; in the data active = inhibition above about 27%;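 note: 0% = vehicle and 100% = reference inhibitor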
Target sequence (P9WQA3 whole entry, looked up): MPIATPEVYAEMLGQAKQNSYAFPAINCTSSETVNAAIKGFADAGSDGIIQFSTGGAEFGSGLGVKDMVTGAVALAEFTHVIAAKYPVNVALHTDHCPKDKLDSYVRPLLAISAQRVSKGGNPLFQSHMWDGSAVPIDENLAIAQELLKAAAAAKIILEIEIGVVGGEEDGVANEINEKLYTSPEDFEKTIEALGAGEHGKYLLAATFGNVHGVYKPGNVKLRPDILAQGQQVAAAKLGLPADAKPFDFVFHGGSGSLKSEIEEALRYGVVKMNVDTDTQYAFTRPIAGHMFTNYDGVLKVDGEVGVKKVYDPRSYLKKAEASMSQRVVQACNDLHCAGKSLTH
Y pestis TopoI: Yersinia pestis topoisomerase I inhibitors, primary screen, biochemical, cleavage product accumulation, plate reader, single point. actives 0.064% (n = 360,000). AID 504884, 2011. activity, % at 10 µM. Y. pestis Topo-I cleavage product accumulation. DNA topoisomerase I (Yersinia pestis CO92); in the data active = activity above about 50%, passing the limit was not always enough
* = called active by the depositor; nt = no result given; + = active, no number. Rows were chosen to be rich in hits. Some 3.2% of all compounds tested hit in one or more screens of this group.

SMILES | PrPC surface inh | GDH-TPI inh | TcdB GH inh | FBA Mtb inh | Y pestis TopoI
NS(=O)(=O)c1ccc(N2N=C(c3ccccc3)CC2c2cccc(Br)c2)cc1 (stereo unspecified) | 5.2 | 27.1 | 1.0 | + | 20.0
CCC(=O)Nc1ccc2c(c1)C(=O)N(C)[C@@H]1CC[C@H](CC(=O)NCCc3ccccc3)O[C@H]1CO2 | nt | nt | -0.2 | nt | nt
Cc1cc(=O)n2[nH]c(C)c(-c3ccccc3)c2n1 | 9.6 | 3.4 | nt | 14.5 | 2.7
Cc1ccc(OCC(=O)N/N=C/C=C/c2ccco2)c(Br)c1 | -8.7 | 34.0* | 0.0 | 1.9 | 29.6
CCOc1ccc(Cl)cc1-c1cc(C(=O)Nc2ccc(OC)cc2OC)[nH]n1 | 13.0 | 2.2 | 1.4 | 0.7 | 4.6
CCOC(=O)C1=C(C)NC(=O)NC1c1cn(-c2ccccc2)nc1-c1cccs1 (stereo unspecified) | 7.8 | -9.4 | nt | 3.1 | 7.8
CCC(C)N1CCN(C(=O)C2CCN(S(=O)(=O)c3c(C)noc3/C=C/c3ccco3)CC2)CC1 (stereo unspecified) | -11.9 | 37.9* | -0.9 | -0.5 | 24.8
CC(=O)c1ccc(Nc2nc(C)cc(C)n2)cc1 | 1.1 | 33.3* | 0.5 | 0.1 | -5.0
COCC(=O)N1C[C@H]2[C@@H](c3ccccc31)[C@@H](CO)N2Cc1ccccc1Cl | nt | nt | -1.5 | nt | nt
COc1ccc(CC(=O)c2ccc(O)cc2O)cc1 | -4.4 | 43.1* | -1.4 | 2.5 | 0.6
N#C/C(=C\c1ccc[nH]1)C(=O)NCC1CCCO1 (stereo unspecified) | -7.7 | 34.5* | 1.4 | 0.6 | -2.7
COc1cccc(-c2cc(-c3cccnc3)c(C#N)c(N)n2)c1 | -8.7 | 31.6* | 0.6 | + | -4.2
COc1cccc(NC(=O)N(C)C[C@@H]2OCc3ccccc3-c3c(n(C)c4ccccc34)C(=O)N([C@H](C)CO)C[C@H]2C)c1 | nt | nt | 0.4 | nt | nt
CCC(=O)N[C@@H]1CC[C@@H](CCn2cc(CN(C)C)nn2)O[C@@H]1CO | nt | nt | -0.2 | nt | nt
CCOC(=O)c1sc(=S)n(C)c1NC(=O)c1ccc(OC)cc1 | -10.2 | 36.5* | 0.3 | -0.4 | 3.4
Cc1c(Cc2ccccc2)c(=O)oc2cc(OC(=O)c3ccccc3)ccc12 | -4.9 | 6.1 | nt | 4.9 | -2.7
O=C(N/N=C/c1ccc2c(c1)OCO2)c1cc(-c2ccc(F)cc2)nc2ccccc12 | -1.5 | 22.2 | 1.0 | 0.2 | 4.9
CCN(CC)c1ccc(/C=N/NC(=O)c2ccc3nc[nH]c3c2)cc1 | 7.9 | 60.0* | 1.2 | -1.1 | -13.0
C[C@H]1CN([C@@H](C)CO)C(=O)c2cc(NC(=O)NC3CCCCC3)ccc2O[C@H]1CN(C)C(=O)Nc1cccc2ccccc12 | nt | nt | -0.3 | nt | nt
Cc1occc1C(=O)NC(C)C1CCCO1 (stereo unspecified) | -0.9 | -6.5 | nt | 33.2* | 5.7
CCn1c(=O)c2cc(C(=O)N(C)c3ccc(OC)cc3OC)sc2c2ccccc21 | 10.7 | 49.4* | 1.1 | 4.9 | -4.2
C=CCN1C(=O)C(CC(=O)O)S/C1=N/N=C/c1ccc(N(CC)CC)cc1 (stereo unspecified) | -4.8 | 34.5* | 0.9 | 23.1 | -0.8
O=c1nc(/C=C/c2ccc(O)c(O)c2)oc2ccccc12 | nt | 44.4* | nt | -12.5 | 4.7
C[C@@H]1CN([C@@H](C)CO)S(=O)(=O)c2ccc(C#Cc3ccccc3F)cc2O[C@@H]1CN(C)CC1CC1 | nt | nt | -0.6 | nt | nt
Cc1onc(-c2ccccc2)c1C(=O)N/N=C/c1ccc(O)c([N+](=O)[O-])c1 | -6.4 | 34.9* | 0.3 | -7.2 | 5.5
SMILES | PrPC surface inh | GDH-TPI inh | TcdB GH inh | FBA Mtb inh | Y pestis TopoI
O=[N+]([O-])c1ccc(-c2cn3c(n2)SCC3)cc1 | -42.7 | 36.5* | 5.8 | 1.4 | -5.4
COc1ccc(/C=N/NC2=NS(=O)(=O)c3ccccc32)cc1 | 0.7 | 44.1* | -0.5 | 0.5 | -1.8
COc1ccccc1-c1coc2c(CN(C)C)c(O)ccc2c1=O | 10.2 | 21.9 | -6.5 | 188.3* | -2.2
CN1/C(=C\C(=O)COC(=O)CN2C(=O)C3CC=CCC3C2=O)C(C)(C)c2ccccc21 (stereo unspecified) | 9.2 | 36.8* | nt | 7.9 | 21.1
CCOC(=O)C1=CC[C@@H](c2ccccc2)[C@@H]1C(=O)c1ccc(OC)cc1 | nt | nt | -0.1 | nt | nt
CCCNC(=O)[C@@H]1[C@@H](CO)[C@@H]2Cn3c(cccc3=O)[C@H]1N2S(=O)(=O)c1ccccc1F | nt | nt | -8.6 | nt | nt
CCCc1nnc(NC(=O)C(=O)NCCN(C)C)s1 | -0.3 | 31.0* | 0.0 | 2.0 | -13.6
CC(NC(=O)/C(C#N)=C/c1ccco1)c1ccccc1 (stereo unspecified) | 1.1 | 52.5* | 2.4 | -0.9 | 1.1
CN(C)CCCN(C(=O)/C=C/c1cccs1)c1nc2ccc(F)cc2s1 | -11.6 | 48.1* | 1.2 | -2.2 | -4.6
O=[N+]([O-])c1ccc(/C=C/c2ccc3cccc(O)c3n2)cc1 | -32.8 | 17.5 | -0.5 | 1.2 | -2.2
COc1ccc(S(=O)(=O)NC(N)=NCCc2ccccc2OC)cc1 | -1.5 | -3.9 | 0.4 | 190.7* | 2.6
CC(C)Cn1c(CNC(=O)c2ccccc2)nc2ccccc21 | 12.6 | -6.5 | nt | 0.5 | -4.1
Cc1nn(C)c(C)c1-c1c(C#N)c(N)nc2c1CCCCCC2 | -0.5 | 16.4 | 0.8 | 46.5* | -0.1
CC(Oc1ccc(Cl)cc1)C(=O)Nc1ccc(S(=O)(=O)Nc2nccs2)cc1 (stereo unspecified) | 1.7 | 3.0 | 3.6 | 106.9* | 23.1
CC(=O)Nc1ccc2ccc3cccc4ccc1c2c34 | -6.7 | 33.6* | nt | 17.9 | -3.7
C[C@H](CO)N1C[C@H](C)[C@H](CN(C)Cc2ccc(Oc3ccccc3)cc2)Oc2ccc(NC(=O)Nc3ccc4c(c3)OCO4)cc2C1=O | nt | nt | -0.2 | nt | nt
O=C(c1cn(-c2ccccc2)nc1-c1ccncc1)n1nnc2ccccc21 | -7.5 | 6.0 | 99.6* | 16.1 | 5.5
CC(=O)Nc1ccc2c3c(cccc13)C(=O)N(c1ccccc1)C2=O | -25.3 | 12.3 | -0.3 | + | -2.3
O=C(Nc1nnc(Cc2ccccc2)s1)c1ccco1 | 20.3 | 26.3 | -1.7 | -1.8 | 1.2
COc1cccc(-c2ccc3c(c2)[C@H]2[C@H](CCN2C(=O)C2CC2)[C@@H](CO)N3)c1 | nt | nt | 2.7 | nt | nt
Cc1coc2cc3oc(=O)c(CCC(=O)NCC(=O)O)c(C)c3cc12 | 2.9 | 13.6 | 0.7 | 27.6* | 1.9
CCN(CC)S(=O)(=O)c1ccc2nc(NC(=O)c3cccs3)sc2c1 | -1.2 | 35.5* | nt | 19.4 | -6.5
C[C@H]1CN([C@@H](C)CO)C(=O)c2cccc(NC(=O)C3CCCCC3)c2O[C@H]1CN(C)S(C)(=O)=O | nt | nt | -0.5 | nt | nt
O=S(=O)(c1ccc(Cl)c(NC(=S)Nc2cccc(O)c2)c1)N1CCOCC1 | 6.2 | 10.7 | 1.7 | -1.1 | -6.1
Cc1ccc(S(=O)(=O)Nc2ccc3c(c2)C(=O)N([C@H](C)CO)C[C@H](C)[C@@H](CN(C)C(=O)Nc2ccc(F)cc2)OCCCC[C@@H](C)O3)cc1 | nt | nt | 0.6 | nt | nt
NC(=S)N=Nc1c(O)[nH]c2cc(F)c(F)cc12 | -36.0 | 12.4 | nt | -5.0 | -4.0
Cc1noc(C)c1S(=O)(=O)Nc1ccc2c(c1)CC(=O)N([C@H](C)CO)C[C@@H](C)[C@@H](CN(C)Cc1ccccc1)O2 | nt | nt | 0.1 | nt | nt
